Laboratory results: PubChem BioAssay (NCATS)
Results filed as inconclusive are left out. Entries that show only a call come without a potency. Active and inactive are the calls of the source. Calls come from the whole dose curve; as a rule, active = well fitted inhibition curve with a large enough effect; inconclusive = small, poorly fitted or top-dose-only effect; inactive = flat fitted curve, though single readings scatter.

Each compound was assayed against Calcium and integrin-binding protein 1 (Homo sapiens) (UniProt Q99828) (assay: Primary qHTS for Identification of Calcium Integrin Binding Protein 1 (CIB1) Competitor (AID 1508620; note: top concentration of the series differs between compounds)). Conditions: CIB1-GST / FITC-alphaIIb peptide fluorescence polarization; series mostly up to 114 µM.
In short: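 Fluorescence polarization competition: GST-tagged CIB1 (1 uM final) preincubated with compound 15 min at room temperature, then FITC-labelled alphaIIb peptide (100 nM final) added. After 15 min at room temperature, polarization read at Ex 480/Em 540.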

Calcium and integrin-binding protein 1 (Homo sapiens), sequence (Q99828 whole entry, looked up): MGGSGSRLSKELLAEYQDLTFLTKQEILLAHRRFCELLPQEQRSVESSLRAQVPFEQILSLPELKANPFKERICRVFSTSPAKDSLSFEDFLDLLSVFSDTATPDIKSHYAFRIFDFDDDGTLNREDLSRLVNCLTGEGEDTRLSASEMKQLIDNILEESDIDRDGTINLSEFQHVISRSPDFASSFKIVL

| SMILES | Potency |
| --- | --- |
| Cc1cc(C)c2c(c1)C(N(Cc1cc(C(F)(F)F)cc(C(F)(F)F)c1)c1nnn(C)n1)CCCN2CC1CCC(C(=O)O)CC1 (stereo unspecified) | inactive |
| Cn1c(CO)c(-c2ccccc2)c2cc([N+](=O)[O-])ccc21 | inactive |
| COc1ccccc1C(=O)Nc1cccc(NC(=O)c2cccc(C)c2)c1 | inactive |
| O=S(=O)(NCc1ccccn1)c1ccc(Br)c2ccccc12 | inactive |
| CC[C@H](C)/C=C(C)/C=C/C1=CC2=C(Cl)C(=O)[C@](C)(O)[C@H](OC(C)=O)[C@H]2CO1 | inactive |
| COc1cc(CCc2ccc(OCC=C(C)C)cc2)cc(OC)c1OC | inactive |
| Fc1ccc2[nH]ccc2c1-c1nc(N2CCOCC2)c2sc(CN3CCN(CC4CC4)CC3)cc2n1 | inactive |
| C=C(CCC1C(C)(O)CCC2C(C)(C)C(O)CCC12C)C(O)CO (stereo unspecified) | inactive |
| CC(C)C[C@H](CO)Nc1nc(S[C@@H](C)c2ccccc2)nc2nc(N)sc12 | inactive |
| CC(=O)OC1[C@H]2[C@@H](C[C@@H](C)[C@@H]3C=CC(=O)[C@@]13C)OC(=O)[C@@H]2C (stereo partly specified) | inactive |
| CCCCCCCCC(=O)N[C@H](CN1CCCC1)[C@H](O)c1ccc2c(c1)OCCO2 | inactive |
| CC(=O)N[C@H]1[C@H](O[C@H]2CC[C@@]3(C)C(CC[C@]4(C)C3CC=C3C5CC(C)(C)CC[C@]5(C(=O)O)C(O)C[C@]34C)C2(C)C)O[C@H](CO[C@@H]2O[C@H](C)[C@H](O)[C@H](O)[C@H]2O[C@@H]2OC[C@@H](O)[C@H](O)[C@H]2O)[C@@H](O)[C@@H]1O (stereo partly specified) | inactive |
| CC(=O)O[C@H]1[C@@]2(O)C[C@H](C)[C@H](OC(=O)c3ccccc3)[C@@H]2[C@@H](OC(=O)CO)[C@]2(OC(C)=O)C[C@H]3C(=O)C(C)(C)C[C@@H]3[C@@]1(C)[C@H]2OC(C)=O | inactive |
| CNCCC(c1cccs1)c1ccc(O)c2ccccc12 (stereo unspecified) | inactive |
| C=C1C(=O)O[C@@H]2/C=C(\CO)CC/C=C(/C=O)C[C@@H](O)[C@@H]12 | inactive |
| Nc1c(S(=O)(=O)c2ccccc2)c2nc3ccccc3nc2n1-c1ccc(F)cc1 | inactive |
| C/C(=C\CCC(C)C1=CCC2(C)OC3=C(CC12)C(=O)C(O)CC3)CO (stereo unspecified) | inactive |
| CN1C(=O)c2sccc2N(C)c2nc(Nc3ccc(S(N)(=O)=O)cc3)ncc21 | inactive |

| SMILES | Potency |
| --- | --- |
| CC[C@@H](C)Nc1cc(C(=O)NC2CC3CC[C@@H](C2)N3c2ccc(C(=O)C3CC3)cn2)c(C)cc1C(N)=O (stereo partly specified) | inactive |
| COC(CCc1ccc(O)cc1)CC(=O)CCc1ccc(O)cc1 (stereo unspecified) | inactive |
| CCOc1ccc(-n2c([C@@H](C)N(Cc3cccnc3)C(=O)Cc3ccc(OC(F)(F)F)cc3)nc3ncccc3c2=O)cc1 | inactive |
| COC1C(O)C(OC2CCC3(C)C(CCC45CCC6C7(COC(=O)C7)OC4(O)C6(C)CCC35)C2)OC(C)C1OC1OC(CO)C(OC2OC(CO)C(O)C(O)C2O)C(O)C1O (stereo unspecified) | inactive |
| COC1=CC(=O)O/C1=C(/OC)[C@@H]1O[C@H]1c1ccccc1 | inactive |
| CC(=O)C1(C)CCC2C3C=C(C)C4=CC(=O)CCC4(C)C3CCC21C (stereo unspecified) | inactive |
| CC1(C=O)CCCC2(C)C1CCC13CC(CO)C(CCC12)C3 (stereo unspecified) | inactive |
| O=C(O)CCc1nccc2c1[nH]c1ccccc12 | inactive |
| CCNC1(C(N)=O)CN(c2nc(C)nc3c(-c4ccc(Cl)cc4)c(-c4ccccc4Cl)nn23)C1 | inactive |
| C/C=C(\C)[C@@H]1C(C)=C[C@@H]2[C@H]([C@@H]1/C=C/C=C/C(=O)O)[C@@H](C)CC[C@@H]2O | inactive |
| COC(=O)CC[C@@H](C)C1CCC2C3CCC4C[C@H](OC(C)=O)CCC4(C)C3C[C@H](O)C21C (stereo partly specified) | inactive |
| C/C=C(\C)C(=O)OC1C(C)C2(O)C(C=C(CO)CC3(O)C(=O)C(C)=CC32)C2C(C)(C)C12OC(C)=O (stereo unspecified) | inactive |
| CCCCc1c(-c2ccc(OC)cc2)[nH]c2nccnc12 | inactive |
| C=C1C(=O)O[C@H]2/C=C(/C)[C@@H](OC(C)=O)C/C=C(\C)C[C@@H](OC(=O)/C(=C/C)COC(=O)/C(=C/C)CO)[C@@H]12 | inactive |
| CCC(C)C(=O)OC1C(C)C2(O)C(C=C(CO)CC3(O)C(=O)C(C)=CC32)C2C(C)(C)C12OC(=O)C(C)C (stereo unspecified) | inactive |
| COc1cc(N2CCC(O)CC2)ccc1Nc1nc(Nc2ccccc2S(=O)(=O)C(C)C)c2[nH]cnc2n1 | inactive |
| COc1cc(C(C)C)c(Oc2cnc(N)nc2N)cc1I | inactive |
| Cc1sc2c(c1C)C(c1ccc(Cl)cc1)=N[C@H](CC(=O)NCCCCNC(=O)COc1cccc3c1C(=O)N([C@H]1CCC(=O)NC1=O)C3=O)c1nnc(C)n1-2 | inactive |
